This passage reports Potency and outcome results from PubChem BioAssay (NCATS).

Inconclusive results are not listed. Calls of active or inactive are those of the source. The call rests on the fitted dose curve; in most records, active means well fitted curve in the direction sought with a large enough effect; inconclusive means small, poorly fitted or top-dose-only effect, or another doubt; inactive means no such curve, though single readings can be large; an effect the other way counts as inactive or inconclusive.

Experiment [1] can be described thus: OV-KATE Cancer Cell Toxicity qHTS against the NCATS CANVASS Library (AID 1347345). Further: potency means the concentration at half of the fitted maximal effect. In a few lines:
(§1)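 Viability read-out: CellTiter-Glo luminescence after 72 h compound exposure at 37 °C/5% CO2. Cells plated at 1000/well, 4 h pre-incubation; 11-point titration. Bortezomib served as control.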
In general terms: qHTS replaces the single test concentration by a dilution series.

The nature of experiment [2]: U-118MG Cancer Cell Toxicity qHTS against the NCATS CANVASS Library (AID 1347351). Further: potency means the concentration at half of the fitted maximal effect. An outline of the steps:
as §1

The nature of experiment [3]: COV-362 Cancer Cell Toxicity qHTS against the NCATS CANVASS Library (AID 1347352). Further: potency means the concentration at half of the fitted maximal effect. An outline of the steps: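 qHTS cytotoxicity: compounds tested in 11 concentrations on 1000 seeded cells per well over 72 h; bortezomib served as control; signal from CellTiter-Glo luminescence.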
The nature of experiment [4]: HEK293 24hr Apoptosis Induction qHTS against the NCATS CANVASS Library (AID 1347359). Further: potency means the concentration at half of the fitted maximal effect. An outline of the steps: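 Caspase-3/7 activation measured as luminescence from the DEVD-based Caspase-Glo reagent, 15 min at room temperature, following 24-hour compound treatment of HEK293 cells.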
Experiment [5] in a line: HEK293 12hr Apoptosis Induction qHTS against the NCATS CANVASS Library (AID 1347361). Further: potency means the concentration at half of the fitted maximal effect. In a few lines:
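HEK293 cells (500/well, DMEM + 10% FBS) were exposed to natural products across an 11-point series for 12 hours at 37 degrees C. Caspase-3/7 activity was then measured with DEVD luciferase luminescence after 15 min at room temperature.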

Experiment [6] has as its target Luciferin 4-monooxygenase (Photinus pyralis) (UniProt P08659). Briefly: Firefly luciferase counterscreen qHTS: Assay Interference Panel against the NCATS CANVASS Library (AID 1347363). Further: series mostly up to about 57 µM. In a few lines:
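Luminescence inhibition readout: compounds (11-point qHTS) sat 15 min at room temperature with substrate mix (0.013 mM luciferin and ATP), then firefly luciferase was added and signal read 5 min later.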
In general terms: Counterscreens check selectivity or assay interference.

Experiment [7] is described as follows: KB-3-1 Cancer Cell Toxicity qHTS against the NCATS CANVASS Library (AID 1347366). Further: nearly all actives have a fitted effect of over 75% in size. Further: potency means the concentration at half of the fitted maximal effect. In a few lines:
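CellTiter-Glo luminescence measured viability after 72 h at 37C. KB-3-1 cells were seeded at 500 per well in DMEM/10% FBS.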

Experiment [8] is described as follows: qHTS for ATAD5 Agonist screened against the NCATS CANVASS Library (AID 1347367).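 Further: luciferase reporter driven by ATAD5 which rises upon DNA damage.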 In a few lines:
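Genotoxicity via ATAD5-luciferase luminescence after 16 h compound exposure (11-point series) at 37C in HEK293T-ATAD5 cells. CellTiter-Fluor viability read precedes the luminescence read; MMS serves as positive control.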

Experiment [9] in a line: MCF7 Cancer Cell Toxicity qHTS against the NCATS CANVASS Library (AID 1347369). Further: potency means the concentration at half of the fitted maximal effect. An outline of the steps:
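Cytotoxicity was measured as CellTiterGlo luminescence (ATP) after 72 h at 37 °C. The cells were MCF7 at 500 per well, with an 11-point compound concentration series.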

A short description of experiment [10]: J3T Cancer Cell Toxicity qHTS against the NCATS CANVASS Library (AID 1347371). Further: potency means the concentration at half of the fitted maximal effect. In a few lines: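 Viability of the J3T glioma line from dog is scored by ATP luminescence after a 72 hr incubation with natural products.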
The target in experiment [11] is Nuclear receptor subfamily 1 group I member 3 (Homo sapiens) (UniProt Q14994). Briefly: qHTS for Constitutive Androstane Receptor (CAR) Antagonist screened against the NCATS CANVASS Library (AID 1347372). Further: potency means the concentration at half of the fitted maximal effect. In a few lines:
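HepG2-CYP2B6-hCAR double-stable cells plated, 4hr attach; cpd pin-transferred; CITCO 50 nM final; 24hr 37C/5% CO2; CellTiter-Fluor 1hr (fluorescence), then ONE-Glo luminescence.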

Experiment [12] shares this target. Briefly: qHTS for Constitutive Androstane Receptor (CAR) Agonist screened against the NCATS CANVASS Library (AID 1347373).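 Further: every well also contained 1.5 µM PK11195 alongside the test compound.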 In a few lines:
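CAR agonism is scored as CYP2B6-promoter luciferase induction in a double-stable transfected HepG2 line, where 1.5uM PK11195 is included in each well. Compounds were tested over a 24hr exposure.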

The nature of experiment [13]: 10-beta competent E. coli microbial cell viability qHTS against the NCATS CANVASS Library (AID 1347376). Further: series mostly up to about 46 µM. An outline of the steps:
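Cytotoxicity toward competent E. coli is scored from cellular ATP content via BacTiter-Glo luminescence following overnight compound exposure at 37C, 5% CO2.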

Experiment [14] in a line: qHTS for H2AX Agonists against the NCATS CANVASS Library (AID 1347378). Further: potency means the concentration at half of the fitted maximal effect. An outline of the steps:
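Phospho-H2AX (S139) in CHO-K1 lysates measured by HTRF, reported as 665/615 nm emission ratio after 24 hr antibody incubation at room temperature. Cells were first treated with a compound series for 3 hr at 37C (0.76% DMSO final).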

A short description of experiment [15]: qHTS for Inflammasome Signaling Inhibitors: IL-1-beta AlphaLISA screen against the NCATS CANVASS Library (AID 1347379).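 Further: human THP-1 cells primed with LPS then triggered with ATP.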 An outline of the steps:
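Human THP-1 cells were pretreated 1 hr at 37 °C with compounds (up to 57.5 uM final), then stimulated with LPS (250 ng/mL final) and ATP (1.25 mM final). Secreted IL-1B was read by AlphaLISA after 16 hr.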

Experiment [16] in a line: Inflammasome Signaling qHTS Counterscreen: IL-1-beta AlphaLISA counterscreen against the NCATS CANVASS Library (AID 1347381).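 Further: cell-free check with purified IL-1β in medium and no THP-1 cells; series mostly up to about 57 µM.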 An outline of the steps: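 To flag interference with the AlphaLISA read-out, a known amount of purified IL-1-beta (4 pg) replaced cell supernatant. Detection used anti-IL-1-beta acceptor beads, biotinylated antibody and streptavidin donor beads at room temperature.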

A short description of experiment [17]: Viability qHTS for inhibitors of the SERCaMP assay screened against the NCATS CANVASS Library (AID 1347400). Further: nearly all actives have a fitted effect of over 70% in size. Further: potency means the concentration at half of the fitted maximal effect. In a few lines:
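Cytotoxicity counter-screen: ATP content (CellTiter-Glo luminescence) of SH-SY5Y-GLuc SERCaMP MJH297 cells after 48 h at 37C with compounds in an 11-point qHTS series.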

Experiment [18] can be described thus: HPAF-II 24hr Apoptosis Induction qHTS against the NCATS CANVASS Library (AID 1347356). An outline of the steps:
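Apoptosis induction in HPAF-II pancreatic cancer cells is measured as caspase-3/7 luminescence after a 24-hour exposure to compounds.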

Experiment [19] in a line: HPAF-II 12hr Apoptosis Induction qHTS against the NCATS CANVASS Library (AID 1347358). An outline of the steps:
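Apoptosis in HPAF-II pancreatic cancer cells is scored as caspase 3/7 luminescence following a 12-hour exposure to an 11-point compound series.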

Experiment [20] can be described thus: HPAF-II 18hr Apoptosis Induction qHTS against the NCATS CANVASS Library (AID 1347360). In a few lines: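 Caspase-3/7 activation was measured with luminescent Caspase-Glo 3/7 reagent (15 min, RT) in HPAF-II cancer cells (500 cells/well). Before detection, cells had been treated for 18 h at 37 C with compounds (11 points).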

Luciferin 4-monooxygenase (Photinus pyralis), sequence (P08659 whole entry, looked up): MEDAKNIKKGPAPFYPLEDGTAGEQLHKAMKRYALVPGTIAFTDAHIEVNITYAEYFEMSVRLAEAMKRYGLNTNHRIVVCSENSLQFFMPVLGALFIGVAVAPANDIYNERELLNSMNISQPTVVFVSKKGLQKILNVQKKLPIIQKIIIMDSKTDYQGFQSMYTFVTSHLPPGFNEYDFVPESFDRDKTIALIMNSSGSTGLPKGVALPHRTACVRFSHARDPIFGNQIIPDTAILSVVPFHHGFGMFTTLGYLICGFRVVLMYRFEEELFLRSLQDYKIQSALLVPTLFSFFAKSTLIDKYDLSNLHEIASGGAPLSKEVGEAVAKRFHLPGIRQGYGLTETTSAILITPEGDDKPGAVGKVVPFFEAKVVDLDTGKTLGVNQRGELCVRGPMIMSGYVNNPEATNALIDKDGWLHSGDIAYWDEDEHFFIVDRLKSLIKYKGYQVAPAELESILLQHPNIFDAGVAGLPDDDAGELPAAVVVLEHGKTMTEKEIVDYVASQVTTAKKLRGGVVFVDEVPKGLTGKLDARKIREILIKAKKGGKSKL
Nuclear receptor subfamily 1 group I member 3 (Homo sapiens), sequence (Q14994 whole entry, looked up): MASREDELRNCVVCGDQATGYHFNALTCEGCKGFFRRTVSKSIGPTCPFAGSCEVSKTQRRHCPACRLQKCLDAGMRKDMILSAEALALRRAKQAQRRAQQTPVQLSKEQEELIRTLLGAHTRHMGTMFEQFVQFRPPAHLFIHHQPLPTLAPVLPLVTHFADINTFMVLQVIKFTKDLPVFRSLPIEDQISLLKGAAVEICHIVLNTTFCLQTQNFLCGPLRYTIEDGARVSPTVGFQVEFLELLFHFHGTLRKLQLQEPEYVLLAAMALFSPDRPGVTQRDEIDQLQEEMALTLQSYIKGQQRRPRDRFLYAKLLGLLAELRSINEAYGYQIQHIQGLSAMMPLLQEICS

In the case of `C=CC(=C)CC[C@]1(C)[C@H]2C[C@H](OC(=O)C(C)CC)C=C3[C@H](OC(C)=O)O[C@H](OC(C)=O)[C@@]32[C@H](OC)C[C@@H]1C` (some centres not stated), the Potency is 2.17 µM (active) in experiment [1]; 3.43 µM (active) in experiment [2]; 4.33 µM (active) in [3]; 9.59 µM (active) in experiment [4]; 17.1 µM (active) in [5]; 6.79 µM (active) in [7]. Also, the Potency in [9] is 12.1 µM (active); in experiment [10] it was 4.81 µM (active); in experiment [11], 12.1 µM (active); in [14], 19.9 µM (active); in experiment [15], 7.03 µM (active); in experiment [17], 2.21 µM (active). Further, the Potency result in [6] and in experiment [8] was “inactive” throughout. The compound was called inactive in [12], in experiment [13] and in [16].
Take `CC(=O)O[C@@H]1C=C2C(=O)OC[C@]2(O)[C@@]2(C)CCCC(C)(C)[C@H]12`: the Potency in [1] was 5.94 µM (active); in experiment [2] it was 18.8 µM (active); in experiment [3] it was 8.38 µM (active); in experiment [15] it was 10.9 µM (active); in experiment [17], 12 µM (active). Besides, the Potency entry in experiment [6] and in [8] was “inactive” in each case. Also, the call in experiment [12], in [13] and in experiment [16] was inactive.
For `C[C@@]12C[C@@H](C[C@H]3C(=O)O[C@@H](c4ccoc4)[C@H](OC(=O)c4ccccc4)[C@@H]31)OC2=O`, the Potency result in experiment [1], in [2], in experiment [3], in experiment [19], in [4] and in experiment [20] was “inactive” throughout. Also, the Potency result in experiment [5], in experiment [6], in experiment [7], in experiment [8], in experiment [9] and in experiment [10] was “inactive” in each case. Also, the Potency entry in experiment [11], in experiment [14], in experiment [15] and in [17] was “inactive” throughout. The outcome in experiment [18], in experiment [12], in [13] and in experiment [16] was inactive.
Consider `C=C(C)[C@@H]1CC[C@]2(C)CC[C@]3(C)[C@H](CC[C@@H]4[C@@]5(C)CC[C@H](O)C(C)(C)[C@@H]5CC[C@]43C)[C@@H]12`, for which the Potency entry in [1], in experiment [2], in experiment [3], in experiment [19], in experiment [4] and in [20] was “inactive” throughout. Besides, the Potency entry in experiment [5], in [6], in experiment [7], in experiment [8], in experiment [9] and in experiment [10] was “inactive” throughout. Moreover, the Potency entry in [11], in [14], in experiment [15] and in experiment [17] was “inactive” each time. In addition, the result in experiment [18], in experiment [12], in [13] and in experiment [16] was inactive.
`CC1C(=O)C23CCC1C[C@@]21O[C@H]2C(C)(C)C=CC(=O)[C@@]23COC1=O` (some centres not stated): the Potency entry in [1], in [2], in [3], in experiment [19], in [4] and in experiment [20] was “inactive” in each case. Also, the Potency result in experiment [5], in [6], in [7], in experiment [8], in experiment [9] and in [10] was “inactive” each time. The Potency result in experiment [11], in experiment [14], in experiment [15] and in experiment [17] was “inactive” throughout. Also, the compound was classed as inactive in experiment [18], in experiment [12], in experiment [13] and in experiment [16].
As for `C[C@@H]1C(=O)[C@]23CC[C@H]1C[C@]21O[C@H]2C(C)(C)C=CC(=O)[C@]23COC1=O`, the Potency result in [1], in [2], in experiment [3], in experiment [19], in experiment [4] and in experiment [20] was “inactive” each time. Also, the Potency entry in experiment [5], in experiment [6], in [7], in [8], in experiment [9] and in experiment [10] was “inactive” each time. Moreover, the Potency result in experiment [11], in experiment [14], in experiment [15] and in [17] was “inactive” each time. The compound was called inactive in experiment [18], in experiment [12], in experiment [13] and in experiment [16].
